From PubChem BioAssay
TDP1 cell noCPT – qHTS for Inhibitors of human tyrosyl-DNA phosphodiesterase 1 (TDP1): qHTS in cells in absence of CPT | 420,000 tested, 15% active | Potency, µM (series often up to 46.2 µM), for inactives: at the top dose activity change, negative = growth inhibition, usual class: inhibitors | DT40 Tdp1-/- hTDP1 cells, no CPT, ATP luminescence, 48 h; note: potency is the fitted concentration of half-maximal effect; nearly all actives have a fitted effect of over 55% in size
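Seeded 400 DT40-hTDP1 cells/well (vehicle DMSO, no 20 nM CPT); pinned compounds; ≥48 hr at 37 °C; CellTiter-Glo luminescence as viability measure.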
HT1080NT lethal – kills 2HG-producing HT-1080-NT fibrosarcoma cells; AID 686970; Potency, µM (highest dose often 46.1 µM), for the others: top-dose activity, negative = less viability, actives largely listed as cytotoxic; HT-1080-NT fibrosarcoma viability, CellTiter-Glo ATP luminescence, 48 h; 360,000 tested, 1.6% active;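 note: NT is the 2HG producing partner of a matched IDH1 knockdown line; potency is the fitted concentration of half-maximal effect; 0% = DMSO-treated cells and -100% = media-only wells without cells; nearly all actives have a fitted effect of over 55% in size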
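HT-1080-NT fibrosarcoma cells (2HG-overproducing), 750 cells/well in RPMI with 5% FBS, dosed after 2 h and incubated 48 h at 37C. CellTiter-Glo luminescence normalized to DMSO and no-cell wells; concentration-response curves fitted and classed.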
TDP1 cell CPT – DT40-hTDP1 cell growth loss with CPT; chicken DT40 Tdp1-/-;hTDP1 cells + 20 nM CPT, ATP luminescence, 48 h; 420,000 tested, 12% active; Potency, µM (top dose mostly 46.2 µM), for the others: at the top dose activity change, negative = growth inhibition, most hits filed as inhibitors; note: potency is the fitted concentration of half-maximal effect; nearly all actives have a fitted effect of over 55% in size
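Chicken DT40 Tdp1-/- cells complemented with human TDP1, 400 cells/well, exposed to compounds plus 20 nM camptothecin for at least 48 h at 37 C; viability read as ATP content by CellTiter-Glo luminescence.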
HT1080 IDH1KD tx – kills HT-1080 cells with IDH1 knockdown. Potency, µM (titrated, usually from 46.1 µM), inactives show top-dose activity, negative = toxicity, usual class: cytotoxic. HT-1080 IDH1 knockdown viability, ATP luminescence, 48 h. 360,000 tested, 2% active;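 note: potency is the fitted concentration of half-maximal effect; 0% = DMSO wells and -100% = cell-free medium wells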
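Using the IDH1-knockdown HT-1080 line run in the same batch and compound series as the NT line, viability after 48 h at 37 °C was determined by CellTiter-Glo luminescence and expressed as % activity.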
IL1B secr inh – inhibitors of inflammasome signaling (IL-1 beta secretion) | THP-1 LPS/ATP IL-1B secretion, AlphaLISA, 16 h; hits give low values | activity change, % at 57.5 µM | 360,000 tested, 4.7% active; in the data active = activity change below about -50%; inconclusive = mostly about -30% to -49%
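THP-1 cells pretreated 1 hr with compounds (up to 57.5 uM final), then stimulated with LPS (250 ng/mL final) plus ATP (1.25 mM final); secreted IL-1B measured by AlphaLISA after 16 hr, decreased signal indicating inhibition.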
12-LOX inh – ALOX12 (human) lipoxygenase inhibition. P18054. purified 12hLO, xylenol orange hydroperoxide absorbance. Potency, µM (doses to about 108 µM), for the others: top-dose activity change, negative = inhibition, usual class: inhibitors. 580,000 tested, 1.1% active; note: potency is the fitted concentration of half-maximal effect
Target sequence (P18054 whole entry, looked up): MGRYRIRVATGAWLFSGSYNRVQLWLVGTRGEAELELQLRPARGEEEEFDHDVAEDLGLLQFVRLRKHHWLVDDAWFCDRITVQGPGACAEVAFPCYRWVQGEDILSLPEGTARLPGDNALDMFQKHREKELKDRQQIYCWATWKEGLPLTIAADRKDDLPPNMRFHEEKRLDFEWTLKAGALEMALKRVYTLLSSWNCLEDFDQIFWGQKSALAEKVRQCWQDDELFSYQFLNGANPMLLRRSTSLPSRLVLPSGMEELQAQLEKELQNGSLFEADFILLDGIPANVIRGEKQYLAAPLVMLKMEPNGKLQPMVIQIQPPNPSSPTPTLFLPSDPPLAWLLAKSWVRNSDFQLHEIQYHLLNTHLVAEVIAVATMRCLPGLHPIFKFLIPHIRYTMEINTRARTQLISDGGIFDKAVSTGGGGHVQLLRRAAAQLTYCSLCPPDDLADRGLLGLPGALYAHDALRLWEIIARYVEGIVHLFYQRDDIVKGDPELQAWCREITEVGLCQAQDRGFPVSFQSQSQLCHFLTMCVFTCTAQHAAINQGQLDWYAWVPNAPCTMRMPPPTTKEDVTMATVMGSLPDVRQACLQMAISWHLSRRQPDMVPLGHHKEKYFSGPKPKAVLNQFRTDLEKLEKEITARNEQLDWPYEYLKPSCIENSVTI
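Purified human 12hLO (150 nM final) in 25 mM Hepes, 0.01% Triton X-100, pH 7.0 was preincubated 15 min at room temperature with compound. Then 40 uM arachidonic acid was added, 30 min. Hydroperoxide was read by Fe-XO absorbance ratio 573/405 nm.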
* hit, by the source's call; ? = inconclusive; · = not tested or not shown; [ ] = another dose, or the depositor's remark. The full list was thinned out, with hits kept by preference. Unless noted, calls come from the whole dose curve; as a rule, active = well fitted curve in the direction sought with a large enough effect; inconclusive = small, poorly fitted or top-dose-only effect, or another doubt; inactive = no such curve, though single readings can be large; an effect the other way counts as inactive or inconclusive. Unless noted, % is set by controls: 0 for no effect and ±100 for the full control effect.

SMILES	TDP1 cell noCPT	HT1080NT lethal	TDP1 cell CPT	HT1080 IDH1KD tx	IL1B secr inh	12-LOX inh
CCCCOc1ccc(S(=O)(=O)Nc2ccc(-c3ccc(N4CCCCC4)nn3)cc2)cc1	20.6µM*	·	14.6µM*	·	·	-15.9%
COc1cc2ccccc2cc1C(=O)Nc1nccs1	?	-18.3%	14.6µM*	-15.2%	-1.0	-25.3%
O=C(COC(=O)Cc1n[nH]c(=O)c2ccccc12)NC(=O)NC1CCCCC1	·	·	·	·	·	10.1%
c1ccc2c(-c3ccc(OCCN4CCCCC4)cc3)c(-c3ccsc3)sc2c1	16.4µM*	-2.2%	16.4µM*	-3.2%	-3.6	-9.6%
C=CS(=O)(=O)N(Cc1ccc(Cl)c(Cl)c1)C[C@@H](O)CO	20.6µM*	?	20.6µM*	?	-103.8*	·
COc1ccc(CN2C[C@@H](CO)O[C@@H](n3cnc4c(N5CCN(c6ccccc6)CC5)ncnc43)C2)cc1	16.4µM*	?	?	18.4µM*	-19.6	-9.1%
Cn1ccc2c(N3c4ccccc4CCc4ccccc43)cc3c(c21)C1CCC3O1 (stereo not given)	20.6µM*	?	23.1µM*	18.4µM*	19.2	?
CCC(C)NC(=O)COC(=O)c1nn(-c2ccccc2)cc1OC (stereo not given)	·	·	·	·	·	-19.7%
COc1ccc2nc(COC(=O)c3cccs3)c(C(C)=O)[n+]([O-])c2c1	-3.2%	-1.2%	-8.3%	7.9%	70.1	31.6µM*
S=C(NCCN1CCOCC1)N/N=C/c1ccccc1	-3.2%	11.8%	10.9%	8.1%	19.6	0.0%
COC(=O)C1=C(C)N(C)C(C)=C(C(=O)OC)C1c1ccccc1C	?	-4.4%	?	-6.5%	-1.1	350.9%
Cn1ccc2c(N3CCOCC3)cc3c(c21)C1CCC3C1 (stereo not given)	?	8.0%	-27.9%	-3.9%	-3.0	-22.4%
O=C(CNC(=O)c1ccccc1Br)N/N=C/c1cc(Br)ccc1O	5.8µM*	?	8.2µM*	?	264.3	1.8%
COc1cc(CNc2nc3ccccc3n2Cc2ccccc2)ccc1O	?	-1.0%	-29.7%	-8.8%	3.3	12.3%
CC(C)Oc1ccc(CN2CCC3(CCNCC3)C2)cc1	·	·	·	·	·	81.2%
Cc1nn2c(Nc3ccc(F)cc3)c3c(nc2c1-c1ccccc1)CCC3	-2.2%	8.2%	-17.6%	9.5%	11.0	-13.8%
CS(=O)(=O)c1ncc(Cl)c(C(=O)N2CCN(c3cccc(Cl)c3)CC2)n1	0.517µM*	·	1.03µM*	·	·	7.8%
Nc1ccc(OCC(F)F)c(Cl)c1	·	·	·	·	·	-1.4%
CS(=O)(=O)Nc1cccc(C(=O)CC2(O)C(=O)Nc3ccc(Br)cc32)c1 (stereo not given)	20.6µM*	-0.1%	?	0.1%	39.4	0.0%
C=CCOC(=O)c1[nH]c(C)c(C(=O)OCC)c1C	·	·	·	·	·	3.6%
CCN(CC)c1nc(SCCOC(=O)Nc2ccccc2)nc(N(CC)CC)n1	?	?	18.4µM*	?	-20.1	-15.2%
CSCCC(NC(=O)COc1ccccc1)C(=O)NCC(C)(C)N1CCOCC1 (stereo not given)	-2.1%	0.6%	7.1%	5.9%	16.7	2.6%
CCCCCOc1ccc(Cn2ccnc2)cc1[N+](=O)[O-]	?	-20.8%	?	-1.9%	-10.7	-9.5%
O=C(C1=NNCC1c1ccc(Cl)cc1)C1CO1 (stereo not given)	?	-2.4%	8.2µM*	-8.9%	-67.5*	-10.9%
CC(=O)N1CCCc2cc(S(=O)(=O)N3CCN(c4ccccc4F)CC3)ccc21	20.6µM*	·	20.6µM*	·	·	1.1%
SMILES	TDP1 cell noCPT	HT1080NT lethal	TDP1 cell CPT	HT1080 IDH1KD tx	IL1B secr inh	12-LOX inh
CCOc1ccccc1Nc1ccnc2cc(Cl)ccc12	23.1µM*	-7.8%	?	-12.6%	-88.5*	-1.3%
O=C(CCC1CCN(c2cc(NC3CC3)ncn2)CC1)NCc1cc(F)cc(F)c1	·	·	·	·	·	24.1%
NC(=O)Cn1c(S(=O)(=O)Cc2ccccc2)nc2ccccc21	19.8%	?	-8.7%	26.4%	21.1	?
COc1ccc(/C=C/c2cc(C(=O)O)c3ccccc3n2)cc1OC	·	·	·	·	·	17.8µM*
COc1ccc(/C=C/C(=O)N/C(=C\c2ccco2)C(=O)NCCc2nc3ccccc3[nH]2)cc1	18.4µM*	-14.6%	20.6µM*	-13.4%	0.0	?
CC(=O)c1cc2c(cc1NC(=O)CSc1nnc(C3CCCCC3)o1)OCO2	·	·	·	·	·	-2.1%
CCSC1=NC2(CCCCC2)Nc2sc3c(c21)CCCC3	?	-16.1%	23.1µM*	-1.1%	-22.2	?
O=C1CCN(C(=O)C2CCCCC2)CCCC(c2nc(-c3ccccc3)no2)CCN1 (stereo not given)	·	·	·	·	·	2.3%
Cc1ccccc1NC(=O)Cc1nc(COC(=O)c2nc(Cl)ccc2Cl)cs1	-13.5%	0.0%	-4.4%	-3.7%	2.0	?
CCCC1=C(C(=O)OCC)C(c2cc(Cl)cc(OC)c2OCC(=O)OCC)NC(=O)N1 (stereo not given)	23.1µM*	-5.5%	?	-0.8%	6.3	-1.8%
O=C(CCCN1C(=O)c2cccc3cccc(c23)C1=O)N1CCN(c2ccc(F)cc2)CC1	16.4µM*	5.3%	?	19.9%	-53.5*	-14.3%
COc1ccccc1CNC(=O)c1c(-c2ccccc2)nn(-c2ccccc2)c1C	14.6µM*	-6.0%	?	4.7%	?	0.0%
COc1ccc2nc(-c3ccc4c(c3)OCO4)cc(C(=O)NCCN3CCOCC3)c2c1	·	·	·	·	·	39.8µM*
CCC(OC(=O)c1cccs1)C(=O)NCc1ccc(C)cc1 (stereo not given)	3.5%	13.8%	-9.8%	10.5%	30.9	-11.5%
CCCCOCCCNC(=O)c1ccccc1SCC	·	·	·	·	·	15.7%
Cc1ccc(C)c(CS(=O)(=O)c2cn(CC(=O)N3CCC(C)CC3)c3ccccc23)c1	16.4µM*	5.3%	?	0.0%	-18.3	1.0%
Cc1ccc(OCC(=O)OCc2cc(=O)n3c(C)csc3n2)cc1	-7.0%	·	-0.4%	·	·	-14.1%
CN(C(=O)COC(=O)c1ccc([N+](=O)[O-])cc1)c1ccccc1	-24.9%	11.2%	4.7%	18.0%	-11.1	-0.3%
